# According to PubChem BioAssay (NCI):
# This is part of a sample that, as a whole, favours compounds with a hit. Of some 79,000 tested, about 15% had one in any assay. Unmarked numbers belong to inactive results. Active and inactive are the calls of the source. Cut-off read from the data, not from the text of the source: active = growth inhibition above about 70%; inactive = the rest.
# How the values were obtained:
# [1] = NCI Yeast Anticancer Drug Screen. Data for the rad50EPP+ strain (AID 151);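 note: 0% = growth of vehicle-treated control cultures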; details: S. cerevisiae rad50 mutant strain, hits give high values
# How it was run: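 Growth inhibition read against vehicle controls in rad50EPP+ yeast, a strain altered in DNA damage repair, after compound exposure.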
# [2] = NCI Yeast Anticancer Drug Screen. Data for the mgt1 strain (AID 153); details: S. cerevisiae mgt1 mutant growth inhibition, hits give high values
# How it was run: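 mgt1 yeast grown with test compound; read-out is growth inhibition versus vehicle-treated cultures.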
# [3] = NCI Yeast Anticancer Drug Screen. Data for the rad50 strain (AID 155);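 note: 0% = growth of vehicle-only cultures of the same strain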; details: S. cerevisiae rad50 strain growth inhibition, hits give high values
# How it was run: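 A DNA repair-deficient yeast mutant serves as the test organism; compound-induced growth inhibition is calculated against vehicle-treated cells.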
# [4] = NCI Yeast Anticancer Drug Screen. Data for the mec2-1 strain (AID 157); details: S. cerevisiae mec2-1 strain, hits give high values
# How it was run: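 Yeast mec2-1 mutant treated with compound. Readout: growth inhibition vs vehicle controls.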
# [5] = NCI Yeast Anticancer Drug Screen. Data for the rad14 strain (AID 159);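 note: 0% = growth of vehicle-treated control cultures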; details: S. cerevisiae rad14 strain growth inhibition, hits give high values
# How it was run: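 Vehicle-treated cultures served as the baseline for growth inhibition of a DNA repair-mutant yeast strain exposed to each compound.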
# [6] = NCI Yeast Anticancer Drug Screen. Data for the CLN2oe strain (AID 163);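 note: 0% = growth of vehicle-only control cultures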; details: S. cerevisiae CLN2oe strain, hits give high values
# How it was run: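 Read-out: yeast growth inhibition, expressed relative to vehicle-only controls. The strain bears an engineered cell-cycle alteration.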
# [7] = NCI Yeast Anticancer Drug Screen. Data for the cln2 rad14 strain (AID 165);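 note: 0% = growth equal to vehicle treated cultures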; details: S. cerevisiae cln2 rad14 strain, hits give high values
# How it was run: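 cln2 rad14 yeast strain; compound exposure; growth inhibition read vs vehicle controls.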
# [8] = NCI Yeast Anticancer Drug Screen. Data for the bub3 strain (AID 167); details: S. cerevisiae bub3 mutant strain, hits give high values
# How it was run: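 Inhibition values come from growth of compound-treated mutant yeast normalised to vehicle-treated controls.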
# [9] = NCI Yeast Anticancer Drug Screen. Data for the wt2 strain (AID 169);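 note: 0% = growth of vehicle-treated yeast cultures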; details: S. cerevisiae wt2 strain growth inhibition, hits give high values
# How it was run: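 Read-out: growth inhibition versus vehicle-treated control cultures after compound exposure of the yeast strain.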
# [10] = NCI Yeast Anticancer Drug Screen. Data for the mlh1 strain (AID 171);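 note: 0% = growth of vehicle-treated control cultures of the same strain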; details: S. cerevisiae mlh1 strain growth inhibition, hits give high values
# How it was run: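 Read-out: growth inhibition versus vehicle controls. Strain: engineered yeast with a defined DNA repair or cell cycle defect, compound-treated.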
# [11] = NCI Yeast Anticancer Drug Screen. Data for the sgs1 strain (AID 173);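 note: 0% = growth of vehicle-only control cultures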; details: S. cerevisiae sgs1 mutant, hits give high values
# How it was run: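 Read-out: yeast growth inhibition relative to vehicle controls, following compound exposure of a strain with a defined DNA repair/cell cycle alteration.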
# [12] = NCI Yeast Anticancer Drug Screen. Data for the rad18 strain (AID 177); details: S. cerevisiae rad18 mutant growth inhibition, hits give high values
# How it was run: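 Readout: growth inhibition vs vehicle controls. Cells: genetically altered yeast strain, DNA repair defect.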
# [13] = NCI Yeast Anticancer Drug Screen. Data for the sgs1 mgt1 strain (AID 161);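 note: 0% = growth of cultures given vehicle only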; details: S. cerevisiae sgs1 mgt1 strain, hits give high values
# How it was run: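 Inhibition of yeast growth, normalised to vehicle-treated controls, is reported for a strain bearing genetic alterations in DNA damage repair.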
# [14] = NCI Yeast Anticancer Drug Screen. Data for the mlh1 rad18 strain (AID 175); details: S. cerevisiae mlh1 rad18 strain growth inhibition, hits give high values
# How it was run: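 Yeast w/ defined DNA-repair lesions; compound exposure; growth vs vehicle controls → % inhibition.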
# [15] = at 5.0 µM (retest, dose inferred, filed as 0.5)
# [16] = at 50.0 µM (retest, dose inferred, filed as 5.0)
smiles,measurement,setting,value
O=c1[nH]c(=O)n(CCCO)cc1F,growth inhibition,[1]; at 1.2 µM,-14%
same,growth inhibition,[1]; at 3.7 µM,-7%
same,growth inhibition,[1]; at 11.0 µM,-9%
same,growth inhibition,[1]; at 33.0 µM,-10%
same,growth inhibition,[1]; at 100.0 µM,-2%
same,growth inhibition,[2]; at 1.2 µM,-13%
same,growth inhibition,[2]; at 3.7 µM,-31%
same,growth inhibition,[2]; at 11.0 µM,-24%
same,growth inhibition,[2]; at 33.0 µM,-33%
same,growth inhibition,[2]; at 100.0 µM,-18%
same,growth inhibition,[3]; at 1.2 µM,-21%
same,growth inhibition,[3]; at 3.7 µM,-11%
same,growth inhibition,[3]; [15],42%
same,growth inhibition,[3]; at 11.0 µM,-10%
same,growth inhibition,[3]; at 33.0 µM,-12%
same,growth inhibition,[3]; [16],44%
same,growth inhibition,[3]; at 50.0 µM,34.4%
same,growth inhibition,[3]; at 100.0 µM,-13%
same,growth inhibition,[4]; at 1.2 µM,-36%
same,growth inhibition,[4]; at 3.7 µM,-27%
same,growth inhibition,[4]; [15],24%
same,growth inhibition,[4]; at 11.0 µM,-41%
same,growth inhibition,[4]; at 33.0 µM,-33%
same,growth inhibition,[4]; [16],20%
same,growth inhibition,[4]; at 50.0 µM,-38.6%
same,growth inhibition,[4]; at 100.0 µM,-23%
same,growth inhibition,[5]; at 1.2 µM,-29%
same,growth inhibition,[5]; at 3.7 µM,-19%
same,growth inhibition,[5]; at 11.0 µM,-20%
same,growth inhibition,[5]; at 33.0 µM,-26%
same,growth inhibition,[5]; at 100.0 µM,-30%
same,growth inhibition,[6]; at 1.2 µM,3%
same,growth inhibition,[6]; at 3.7 µM,8%
same,growth inhibition,[6]; at 11.0 µM,9%
same,growth inhibition,[6]; at 33.0 µM,3%
same,growth inhibition,[6]; at 100.0 µM,7%
same,growth inhibition,[7]; [15],13%
same,growth inhibition,[7]; [16],26%
same,growth inhibition,[7]; at 50.0 µM,-8.55%
same,growth inhibition,[8]; at 1.2 µM,-14%
same,growth inhibition,[8]; at 3.7 µM,-22%
same,growth inhibition,[8]; [15],20%
same,growth inhibition,[8]; at 11.0 µM,-22%
same,growth inhibition,[8]; at 33.0 µM,-37%
same,growth inhibition,[8]; [16],15%
same,growth inhibition,[8]; at 50.0 µM,-26.6%
same,growth inhibition,[8]; at 100.0 µM,-21%
same,growth inhibition,[9]; at 1.2 µM,3%
same,growth inhibition,[9]; at 3.7 µM,-6%
same,growth inhibition,[9]; at 11.0 µM,-14%
same,growth inhibition,[9]; at 33.0 µM,-22%
same,growth inhibition,[9]; at 100.0 µM,-18%
same,growth inhibition,[10]; at 1.2 µM,-30%
same,growth inhibition,[10]; at 3.7 µM,-15%
same,growth inhibition,[10]; at 11.0 µM,-19%
same,growth inhibition,[10]; at 33.0 µM,-15%
same,growth inhibition,[10]; at 100.0 µM,-19%
same,growth inhibition,[11]; at 1.2 µM,-27%
same,growth inhibition,[11]; at 3.7 µM,-16%
same,growth inhibition,[11]; at 11.0 µM,-24%
same,growth inhibition,[11]; at 33.0 µM,-3%
same,growth inhibition,[11]; at 100.0 µM,-11%
same,growth inhibition,[12]; at 1.2 µM,-18%
same,growth inhibition,[12]; at 3.7 µM,-6%
same,growth inhibition,[12]; at 11.0 µM,-4%
same,growth inhibition,[12]; at 33.0 µM,13%
same,growth inhibition,[12]; at 100.0 µM,42%
CCN(CC)c1ccc(N=Nc2cc(S(=O)(=O)O)ccc2O)c(O)c1,growth inhibition,[1]; at 1.2 µM,8%
same,growth inhibition,[1]; at 3.7 µM,-8%
same,growth inhibition,[1]; at 11.0 µM,-19%
same,growth inhibition,[1]; at 33.0 µM,-23%
same,growth inhibition,[1]; at 100.0 µM,-46%
same,growth inhibition,[2]; at 1.2 µM,3%
same,growth inhibition,[2]; at 3.7 µM,-9%
same,growth inhibition,[2]; at 11.0 µM,4%
same,growth inhibition,[2]; at 33.0 µM,9%
same,growth inhibition,[2]; at 100.0 µM,27%
same,growth inhibition,[3]; at 1.2 µM,-11%
same,growth inhibition,[3]; at 3.7 µM,-19%
same,growth inhibition,[3]; [15],56%
same,growth inhibition,[3]; at 11.0 µM,-33%
same,growth inhibition,[3]; at 33.0 µM,-28%
same,growth inhibition,[3]; [16],73% (active)
same,growth inhibition,[3]; at 50.0 µM,29.2%
same,growth inhibition,[3]; at 100.0 µM,-13%
same,growth inhibition,[4]; at 1.2 µM,-28%
same,growth inhibition,[4]; at 3.7 µM,-7%
same,growth inhibition,[4]; [15],55%
same,growth inhibition,[4]; at 11.0 µM,-19%
same,growth inhibition,[4]; at 33.0 µM,-9%
same,growth inhibition,[4]; [16],81% (active)
same,growth inhibition,[4]; at 50.0 µM,-14.1%
same,growth inhibition,[4]; at 100.0 µM,22%
same,growth inhibition,[5]; at 1.2 µM,-15%
same,growth inhibition,[5]; at 3.7 µM,-9%
same,growth inhibition,[5]; at 11.0 µM,3%
same,growth inhibition,[5]; at 33.0 µM,1%
same,growth inhibition,[5]; at 100.0 µM,5%
same,growth inhibition,[13]; [15],-13%
same,growth inhibition,[13]; [16],-3%
same,growth inhibition,[13]; at 50.0 µM,66.1%
same,growth inhibition,[6]; at 1.2 µM,8%
same,growth inhibition,[6]; at 3.7 µM,18%
same,growth inhibition,[6]; at 11.0 µM,4%
same,growth inhibition,[6]; at 33.0 µM,9%
same,growth inhibition,[6]; at 100.0 µM,10%
same,growth inhibition,[7]; [15],32%
same,growth inhibition,[7]; [16],39%
same,growth inhibition,[7]; at 50.0 µM,21.5%
same,growth inhibition,[8]; at 1.2 µM,24%
same,growth inhibition,[8]; at 3.7 µM,17%
same,growth inhibition,[8]; [15],24%
same,growth inhibition,[8]; at 11.0 µM,7%
same,growth inhibition,[8]; at 33.0 µM,11%
same,growth inhibition,[8]; [16],45%
same,growth inhibition,[8]; at 50.0 µM,50.9%
same,growth inhibition,[8]; at 100.0 µM,35%
same,growth inhibition,[9]; at 1.2 µM,-13%
same,growth inhibition,[9]; at 3.7 µM,-6%
same,growth inhibition,[9]; at 11.0 µM,-42%
same,growth inhibition,[9]; at 33.0 µM,-64%
same,growth inhibition,[9]; at 100.0 µM,-38%
same,growth inhibition,[10]; at 1.2 µM,-12%
same,growth inhibition,[10]; at 3.7 µM,-37%
same,growth inhibition,[10]; at 11.0 µM,-22%
same,growth inhibition,[10]; at 33.0 µM,-3%
same,growth inhibition,[10]; at 100.0 µM,-12%
same,growth inhibition,[11]; at 1.2 µM,-13%
same,growth inhibition,[11]; at 3.7 µM,-10%
same,growth inhibition,[11]; at 11.0 µM,-12%
same,growth inhibition,[11]; at 33.0 µM,-1%
same,growth inhibition,[11]; at 100.0 µM,-15%
same,growth inhibition,[14]; [15],42%
same,growth inhibition,[14]; [16],75% (active)
same,growth inhibition,[14]; at 50.0 µM,19.9%
same,growth inhibition,[12]; at 1.2 µM,2%
same,growth inhibition,[12]; at 3.7 µM,3%
same,growth inhibition,[12]; at 11.0 µM,2%
same,growth inhibition,[12]; at 33.0 µM,-2%
same,growth inhibition,[12]; at 100.0 µM,7%
